From PubChem BioAssay (NCATS)
“And” between values parts separate entries of the source, which are not always exact repeats. Equal entries are not always repeated. Results filed as inconclusive are left out. The source made the active and inactive calls. Unless noted, calls follow the shape of the dose curve; as a rule, active = well fitted curve in the direction sought with a large enough effect; inconclusive = small, poorly fitted or top-dose-only effect, or another doubt; inactive = no such curve, though single readings can be large; an effect the other way counts as inactive or inconclusive.

Legend:
[1] = qHTS profiling for inhibitors of Plasmodium falciparum proliferation (AID 504749); also: nearly all actives have a fitted effect of over 60% in size; also: potency is read from the fitted curve at half-maximal effect;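 as to activity, negative = inhibition: 0% = DMSO vehicle and full inhibition = artemisinin control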; conditions: P. falciparum in erythrocytes, SYBR Green DNA, 72 h
Method in brief: (§1)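 P. falciparum-infected erythrocytes (0.3% parasitemia, 2.5% hematocrit final) were exposed to compounds for 72 h at 37 C in 5% CO2, then lysed with SYBR Green buffer overnight at room temperature; parasite DNA fluorescence was normalized to artemisinin and DMSO controls.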

3D7 = test: as above; conditions: P. falciparum in erythrocytes, SYBR Green DNA, 72 h; series mostly up to 28.7 µM
Method in brief: as §1

7G8 = test: as above; conditions: P. falciparum in erythrocytes, SYBR Green DNA, 72 h; series mostly up to 28.7 µM
Method in brief: as §1

AA1029 = test: as above; conditions: P. falciparum in erythrocytes, SYBR Green DNA, 72 h; series mostly up to 28.7 µM
Method in brief: as §1

AS120 = test: as above; conditions: P. falciparum in erythrocytes, SYBR Green DNA, 72 h; series mostly up to 28.7 µM
Method in brief: as §1

ATS189 = test: as above; conditions: P. falciparum in erythrocytes, SYBR Green DNA, 72 h; series mostly up to 28.7 µM
Method in brief: as §1

ATS95 = test: as above; conditions: P. falciparum in erythrocytes, SYBR Green DNA, 72 h; series mostly up to 28.7 µM
Method in brief: as §1

C2A = test: as above; conditions: P. falciparum in erythrocytes, SYBR Green DNA, 72 h; series mostly up to 28.7 µM
Method in brief: as §1

CP185 = test: as above; conditions: P. falciparum in erythrocytes, SYBR Green DNA, 72 h; series mostly up to 28.7 µM
Method in brief: as §1

CP191 = test: as above; conditions: P. falciparum in erythrocytes, SYBR Green DNA, 72 h; series mostly up to 28.7 µM
Method in brief: as §1

CP192 = test: as above; conditions: P. falciparum in erythrocytes, SYBR Green DNA, 72 h; series mostly up to 28.7 µM
Method in brief: as §1

CP194 = test: as above; conditions: P. falciparum in erythrocytes, SYBR Green DNA, 72 h; series mostly up to 28.7 µM
Method in brief: as §1

[2] = qHTS drug screen for cell cycle checkpoint inhibitors in PARPi-resistant BRCA-mutant ovarian cancer cell lines. (AID 1963452; calls by dose curve); conditions: PEO1/OlaR viability, CellTiter-Glo luminescence, 96 h, stronger effect = lower value
Method in brief: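 PEO1, PEO4 and PEO1/OlaR ovarian cancer cells, 600 per well, exposed 96 h at 37C to a dilution series. Viability read by CellTiter-Glo luminescence, normalized to DMSO and empty wells; activity summarized as Z-AUC.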

[3] = qHTS for identification of novel therapeutic agents for treatment of microphthalmiaassociated transcription factor (MiT) renal cell carcinoma (RCC) (AID 1963991; calls by dose curve; also: potency is read from the fitted curve at half-maximal effect;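 as to z-score: curves scaled with 100% = DMSO viability and 0% = empty wells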); conditions: CellTiter-Glo, 48 h; for z-score: stronger effect = lower value
Method in brief: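 UOK109/UOK124/UOK145 (TFE3 fusions, three partners); 500 cells/well; MIPE v4.0, 1912 cpds, 11 conc.; 48 h, 37 C; CellTiter-Glo, 15 min RT; lum. Norm.: DMSO 100%, empty 0%.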

[4] = target: Cytochrome P450 1A2 (Homo sapiens) (UniProt P05177); test: qHTS for inhibitors of CYPIA2 against the NCATS DSHEA and TCM libraries (AID 1919976); conditions: recombinant CYP1A2 enzyme activity, luminescence; series mostly up to 37 µM;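 also: light from luciferin formed by CYP1A2 from a pro-luciferin substrate; % is scaled to controls: 0 for no effect and ±100 for the full control effect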
Chain of Cytochrome P450 1A2 (Homo sapiens) (P05177 whole entry, looked up): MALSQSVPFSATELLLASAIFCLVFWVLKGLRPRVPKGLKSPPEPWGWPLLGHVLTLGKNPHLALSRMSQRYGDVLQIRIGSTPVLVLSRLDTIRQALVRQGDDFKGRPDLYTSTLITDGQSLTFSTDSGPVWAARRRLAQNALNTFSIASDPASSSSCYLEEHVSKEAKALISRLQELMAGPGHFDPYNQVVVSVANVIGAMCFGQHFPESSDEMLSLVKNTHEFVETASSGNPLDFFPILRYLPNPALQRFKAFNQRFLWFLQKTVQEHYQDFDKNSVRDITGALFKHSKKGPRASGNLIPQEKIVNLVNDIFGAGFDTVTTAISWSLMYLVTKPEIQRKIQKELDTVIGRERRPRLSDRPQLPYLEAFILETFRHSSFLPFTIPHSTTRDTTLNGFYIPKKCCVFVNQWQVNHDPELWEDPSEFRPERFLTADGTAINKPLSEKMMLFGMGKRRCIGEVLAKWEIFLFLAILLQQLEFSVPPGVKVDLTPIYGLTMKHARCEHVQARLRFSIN
Method in brief: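 Human CYP1A2 with its pro-luciferin substrate in supplier buffer (typically 100 mM KPO4) was pre-incubated with compounds 15 min at RT. Reaction was started with 1x NADPH regeneration solution and run 30-45 min at RT in the dark, then luminescence was read after P450-Glo detection reagent (30 min RT).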

[5] = qHTS Counterscreen for compound interference against the NCATS DSHEA and TCM libraries (AID 1919978); conditions: firefly luciferase detection reagent interference, luminescence;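 also: compounds preincubated with 1 µM D-luciferin or buffer before detection reagent; % of control where 0% means no effect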
Method in brief: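 Firefly luciferase detection reagent was added after compounds (19.5 nM–39.8 uM final) had been incubated 15 min at room temperature with 1 uM D-luciferin or with 100 mM phosphate buffer alone. Luminescence was read after 30 min at room temperature.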

[6] = Dual reporter qHTS for agonist of Pregnane X Receptor (hPXR) against the NCATS DSHEA and TCM libraries: Fluorescence readout (AID 1920058); conditions: PXR dual reporter cells; series mostly up to 40 µM; also: 0% is about no effect
Method in brief: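 hPXR-Luc HepG2 cells (2000/well) in phenol red-free medium with charcoal-stripped FBS attached for 5 h, then were exposed to compounds for about 24 h at 37 °C. Viability was read by CellTiter-Fluor fluorescence (Ex/Em 405/540 nm) after 1 h.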

[7] = target: Nuclear receptor subfamily 1 group I member 2 (Homo sapiens) (UniProt O75469); test: Dual reporter qHTS for agonist of Pregnane X Receptor (hPXR) against the NCATS DSHEA and TCM libraries: Luminescence readout (AID 1920059); conditions: hPXR dual reporter cells, luciferase luminescence agonist; series mostly up to 40 µM; also: 0% is about no effect
Chain of Nuclear receptor subfamily 1 group I member 2 (Homo sapiens) (O75469 whole entry, looked up): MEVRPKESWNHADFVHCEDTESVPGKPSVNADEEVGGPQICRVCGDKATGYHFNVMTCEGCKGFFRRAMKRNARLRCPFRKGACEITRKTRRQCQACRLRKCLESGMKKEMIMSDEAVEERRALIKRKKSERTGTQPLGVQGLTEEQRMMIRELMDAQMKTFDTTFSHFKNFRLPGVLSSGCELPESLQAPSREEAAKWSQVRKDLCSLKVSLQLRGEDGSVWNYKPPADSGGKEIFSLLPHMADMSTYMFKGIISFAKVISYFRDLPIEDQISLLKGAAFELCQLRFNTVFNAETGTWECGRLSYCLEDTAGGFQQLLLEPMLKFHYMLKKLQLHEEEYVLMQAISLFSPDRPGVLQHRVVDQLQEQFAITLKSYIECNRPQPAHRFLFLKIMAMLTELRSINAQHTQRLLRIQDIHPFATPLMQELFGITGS
Method in brief: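 hPXR-LucHepG2 cells in phenol red-free DMEM with 5% charcoal-stripped FBS, 2000 cells/well, attached 5 h, then exposed 24 h at 37C to compounds; rifampicin as positive agonist control (2.8 nM–92 uM). Luciferase luminescence read.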

[8] = target: Nuclear receptor subfamily 1 group I member 2 (Homo sapiens) (UniProt O75469); test: Dual reporter qHTS for antagonist of Pregnane X Receptor (hPXR) against the NCATS DSHEA and TCM libraries: Luminescence Readout (AID 1920060); conditions: hPXR dual reporter cells, luciferase luminescence, antagonist mode; series mostly up to 40 µM;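 also: HepG2 cells carrying hPXR luciferase reporter stimulated with rifampicin at 2 µM; 0% is about no effect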
Method in brief: (§2)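 HepG2 hPXR-Luc, 2000 cells/well, charcoal-stripped FBS medium; 5 h attach; RIF 2 uM final; 24 h 37C/5% CO2; CellTiter-Fluor 1 h, fluor 405/540; ONE-Glo 30 min RT, lum.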

[9] = Dual reporter qHTS for antagonist of Pregnane X Receptor (hPXR) against the NCATS DSHEA and TCM libraries: Fluorescence Readout (AID 1920061); conditions: PXR dual reporter cells, antagonist mode; series mostly up to 40 µM; also: 0% is about no effect
Method in brief: as §2

[10] = at 28.7 µM (top of the series), parasite line A
[11] = at 28.7 µM (top of the series), parasite line B
[12] = measured here: PEO1 parental Z-AUC
[13] = TFE3-RCC UOK109 viability, measured here: UOK109 Z-AUC
[14] = TFE3-RCC viability, measured here: UOK124 Z-AUC
[15] = TFE3-RCC viability, measured here: UOK145 Z-AUC
[16] = at 12.8 µM (top of the series), parasite line A
[17] = at 12.8 µM (top of the series), parasite line B

CC(C)C(Br)C(=O)NC(N)=O (stereo not drawn)
inactive: activity, negative = inhibition [1, 10] 10.2% | activity, negative = inhibition [1, 11] 11.6% | Potency (3D7) | Potency (7G8) | Potency (AA1029) | Potency (AS120) | Potency (ATS189) | Potency (ATS95) | Potency (C2A) | Potency (CP185) | Potency (CP191) | Potency (CP192) | Potency (CP194)

COC(=O)C1=CCCN(C)C1
inactive: activity, negative = inhibition [1, 10] 0.472% | activity, negative = inhibition [1, 11] 19.4% | Potency (3D7) | Potency (7G8) | Potency (AA1029) | Potency (AS120) | Potency (ATS189) | Potency (ATS95) | Potency (C2A) | Potency (CP185) | Potency (CP191) | Potency (CP192) | Potency (CP194)

O=C(O)c1nn(Cc2ccc(Cl)cc2Cl)c2ccccc12
-0.814: z-score [3, 15]
0.154: z-score [3, 13]
0.856: z-score [3, 14]
0.662: Z-AUC [2, 12]
0.605: Z-AUC ([2]; measured here: PEO4 Z-AUC)
inactive: Z-AUC [2] 0.664 | activity, negative = inhibition [1, 10] -9.19% | activity, negative = inhibition [1, 11] -4.8% | Potency (3D7) | Potency (7G8) | Potency (AA1029) | Potency (AS120) | Potency (ATS189) | Potency (ATS95) | Potency (C2A) | Potency (CP185) | Potency (CP191) | Potency (CP192) | Potency (CP194)

C[C@@H]1CC[C@H]2[C@@H](C)C(=O)O[C@@H]3O[C@@]4(C)CC[C@@H]1[C@]32OO4
1.15: Z-AUC ([2]; measured here: PEO4 Z-AUC)
0.931: Z-AUC [2, 12]
inactive: Z-AUC [2] 1.33

NCc1cccnc1
inactive: activity, negative = inhibition [1, 10] -9.24% | activity, negative = inhibition [1, 11] -2.31% | Potency (3D7) | Potency (7G8) | Potency (AA1029) | Potency (AS120) | Potency (ATS189) | Potency (ATS95) | Potency (C2A) | Potency (CP185) | Potency (CP191) | Potency (CP192) | Potency (CP194)

C[C@@H]1C[C@@H]([C@H](O)CC2CC(=O)NC(=O)C2)C(=O)[C@@H](C)C1
inactive: Z-AUC [2] 0.13
-1.12: z-score [3, 14]
-1.24: z-score [3, 15]
-2.25: z-score [3, 13]
0.0418: Z-AUC ([2]; measured here: PEO4 Z-AUC)
active: Potency ([3]; TFE3-RCC UOK109 viability) 46.9 nM
-0.0615: Z-AUC [2, 12]

CCOC(=O)NC(O)C(Cl)(Cl)Cl (stereo not drawn)
inactive: activity, negative = inhibition [1, 10] 5.94% | activity, negative = inhibition [1, 11] 0.346% | Potency (3D7) | Potency (7G8) | Potency (AA1029) | Potency (AS120) | Potency (ATS189) | Potency (ATS95) | Potency (C2A) | Potency (CP185) | Potency (CP191) | Potency (CP192) | Potency (CP194)

CCC(=O)O[C@H]1CC[C@H]2[C@@H]3CCC4=CC(=O)CC[C@]4(C)[C@H]3CC[C@]12C
inactive: activity, negative = inhibition [1, 16] 4.77% | activity, negative = inhibition [1, 17] 12.2% | Potency (3D7) | Potency (7G8) | Potency (AA1029) | Potency (AS120) | Potency (ATS189) | Potency (ATS95) | Potency (C2A) | Potency (CP185) | Potency (CP191) | Potency (CP192) | Potency (CP194)

C[C@@H]1O[C@@H](O[C@@H]2C=C3CC[C@@H]4[C@H](CC[C@]5(C)[C@@H](c6ccc(=O)oc6)CC[C@]45O)[C@@]3(C)CC2)[C@H](O)[C@H](O)[C@H]1O
inactive: Z-AUC [2] -2.1
-2.14: Z-AUC ([2]; measured here: PEO4 Z-AUC)
-2.52: Z-AUC [2, 12]

COc1ccc(CN2CCNCC2)c(OC)c1OC
inactive: activity, negative = inhibition [1, 16] 8.69% | activity, negative = inhibition [1, 17] 4.48% | Potency (3D7) | Potency (7G8) | Potency (AA1029) | Potency (AS120) | Potency (ATS189) | Potency (ATS95) | Potency (C2A) | Potency (CP185) | Potency (CP191) | Potency (CP192)

C#C[C@]1(O)C=C[C@H]2[C@@H]3CCC4=CC(=O)CC[C@@H]4[C@H]3CC[C@@]21CC
1.32: Z-AUC ([2]; measured here: PEO4 Z-AUC)
inactive: Z-AUC [2] 1.19
1.82: Z-AUC [2, 12]

CC[n+]1c(-c2ccccc2)c2cc(N)ccc2c2ccc(N)cc21
active: Potency ([1]; parasite line A) 158 nM and 447 nM | Potency ([1]; parasite line B) 112 nM and 316 nM | Potency (3D7) 158 nM and 251 nM | Potency (7G8) 39.8 nM and 70.8 nM | Potency (AA1029) 112 nM and 355 nM | Potency (AS120) 100 nM and 282 nM | Potency (ATS189) 141 nM and 708 nM | Potency (ATS95) 126 nM and 355 nM | Potency (C2A) 251 nM and 355 nM | Potency (CP185) 158 nM and 316 nM | Potency (CP191) 282 nM and 447 nM | Potency (CP192) 190 nM and 426 nM | Potency (CP194) 269 nM and 1.2 µM

CN1C(=O)CN=C(c2ccccc2)c2cc([N+](=O)[O-])ccc21
inactive: activity, negative = inhibition [1, 10] 1.56% | activity, negative = inhibition [1, 11] -3.67% | Potency (3D7) | Potency (7G8) | Potency (AA1029) | Potency (AS120) | Potency (ATS189) | Potency (ATS95) | Potency (C2A) | Potency (CP185) | Potency (CP191) | Potency (CP192) | Potency (CP194)

Clc1ccc(CO/N=C(\Cn2ccnc2)c2ccc(Cl)cc2Cl)c(Cl)c1
active: Potency ([1]; parasite line A) 3.55 µM | Potency ([1]; parasite line B) 2.82 µM | Potency (3D7) 2.82 µM | Potency (7G8) 1.12 µM | Potency (AA1029) 5.01 µM | Potency (AS120) 2.24 µM | Potency (ATS189) 3.98 µM | Potency (ATS95) 6.31 µM | Potency (C2A) 10 µM | Potency (CP185) 10 µM | Potency (CP191) 3.98 µM | Potency (CP192) 16.9 µM | Potency (CP194) 10.7 µM

CCCCCCCCC(=O)NCc1ccc(O)c(OC)c1
inactive: activity, negative = inhibition [1, 10] -0.439% | activity, negative = inhibition [1, 11] 7.79% | Potency (3D7) | Potency (7G8) | Potency (AA1029) | Potency (AS120) | Potency (ATS189) | Potency (ATS95) | Potency (C2A) | Potency (CP185) | Potency (CP191) | Potency (CP192) | Potency (CP194)

C[C@]12CC[C@H](O)CC1=CC[C@@H]1[C@@H]2CC[C@]2(C)C(=O)CC[C@@H]12
0.516: Z-AUC [2, 12]
inactive: outcome [4] | max response [5] -2.96% | outcome [6] | outcome [7] | outcome [8] | outcome [9] | Z-AUC [2] 1.09
0.608: Z-AUC ([2]; measured here: PEO4 Z-AUC)
